Compound activity as filed in PubChem BioAssay.
CCT modulator: changes cytosolic chaperonin activity; 0.3% of 360,000 active; activity change, % (concentration not given with the values), hits read low; purified chaperonin ATPase assay, HTRF ADP detection, 30 min; in the data active means activity change below about -30%
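Enzyme 40 or 20 nM (batch-dependent) in Tris pH 7.4/KCl/MgCl2/DTT; cpd 76 uM single point; ATP 10 uM; 30 min 37 °C; Transcreener ADP HTRF detection, 30 min RT; ratio 665/615.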
Six1-Eya2 inh: blocks human Six1 binding to Eya2; AlphaScreen GST-Six1/His-Eya2 binding, biochemical; hits give low values; activity change, % (test concentration not listed); 0.56% of 360,000 active; AID 651725
Target sequence (O00167 whole entry, looked up): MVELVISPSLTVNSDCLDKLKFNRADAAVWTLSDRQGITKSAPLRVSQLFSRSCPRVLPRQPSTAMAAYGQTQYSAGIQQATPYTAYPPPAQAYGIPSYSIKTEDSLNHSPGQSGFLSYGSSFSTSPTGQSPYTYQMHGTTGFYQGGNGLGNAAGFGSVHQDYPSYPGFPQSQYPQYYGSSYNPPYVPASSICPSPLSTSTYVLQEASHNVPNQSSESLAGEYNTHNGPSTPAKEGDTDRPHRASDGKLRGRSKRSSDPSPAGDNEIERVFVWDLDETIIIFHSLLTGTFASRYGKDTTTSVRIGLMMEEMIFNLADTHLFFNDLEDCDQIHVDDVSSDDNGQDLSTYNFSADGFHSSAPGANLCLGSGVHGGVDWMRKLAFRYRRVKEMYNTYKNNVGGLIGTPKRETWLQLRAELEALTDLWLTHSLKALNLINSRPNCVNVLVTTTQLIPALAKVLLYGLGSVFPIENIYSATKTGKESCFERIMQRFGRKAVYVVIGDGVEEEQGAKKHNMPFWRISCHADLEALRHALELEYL
Target sequence (Q15475 whole entry, looked up): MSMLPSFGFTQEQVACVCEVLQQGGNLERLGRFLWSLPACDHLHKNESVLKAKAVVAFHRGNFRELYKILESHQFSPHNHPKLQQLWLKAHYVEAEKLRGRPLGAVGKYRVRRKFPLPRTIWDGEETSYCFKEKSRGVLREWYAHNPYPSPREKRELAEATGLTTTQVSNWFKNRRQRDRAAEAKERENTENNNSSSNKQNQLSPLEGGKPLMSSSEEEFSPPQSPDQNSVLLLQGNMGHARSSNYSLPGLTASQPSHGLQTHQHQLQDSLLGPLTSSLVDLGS
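AlphaScreen luminescence read after one hour at 37 °C in darkness. Pin-transferred compounds met GST-Six1 and His-Eya2 protein (5X stock 250 nM/500 nM) plus glutathione donor and Ni-chelate acceptor beads (5X, 50 ug/mL).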
pAkt inh: inhibitors of Akt phosphorylation; Neuro2A IGF-stimulated pAkt S473 HTRF, 20 min; hits give low values; activity change, % for hits at 50 µM; 0.32% of 360,000 active; in the data active means activity change below about -80%; inconclusive means mostly about -51% to -80%
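Neuro2A cells (4,500/well, DMEM with 0.5% FBS) were treated with compound at a single 50 µM final concentration, stimulated with 6 nM IGF for 20 min at 37 °C, and lysed. Phospho-Akt Ser473 was read by HTRF as 665/615 ratio ×10^4.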
CtBP-E1A inh: blocks the CtBP interaction with E1A; AlphaScreen GST-E1A/His-CtBP binding, 1536-well; hits give low values; activity change, % (test concentration not listed); 0.49% of 340,000 active
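AlphaScreen with 125 nM GST-E1A and 125 nM His-CtBP (5X stocks) in Tris pH 8.0, 300 mM NaCl, BSA, Tween 20, TCEP. Compounds preincubated 2 h at 37 deg C, then glutathione donor/nickel acceptor beads added for 1 h at 37 deg C in dark.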
The depositor's hits bear a star; i = inactive; ? = inconclusive; . = not tested or not shown. A selection: hits, their analogues and other compounds. The true share with any hit is near 1.2%. Unless noted, no stated cut-off is given here; in the data, active means activity change below about -65%; inconclusive means mostly about -30% to -63%; inactive means weaker than that. On the % scale 0 is the no-effect control and ±100 the full control effect.

SMILES	CCT modulator	Six1-Eya2 inh	pAkt inh	CtBP-E1A inh
CCCCNC(=O)Cn1nc(Cc2ccncc2)c2ccccc2c1=O	0	7	i	.
CC(Cc1cccs1)NC(=O)Nc1ccc(Cl)c(Cl)c1 (stereo not given)	-5	8	-103%*	3
CCn1c(CNC(=O)c2ccc(OC)cc2)nnc1SCC(=O)c1ccccc1	-45*	1	i	4
COc1ccc2ccc(OCC(=O)NCC3CCCO3)cc2c1 (stereo not given)	-1	4	i	-5
COc1ccc(-c2csc(NC(=O)c3ccccc3Br)c2C(=O)O)cc1	-2	?	i	-3
CC(=O)c1c(C)[nH]c(C(=O)Nc2cccc(S(=O)(=O)N3CCCC3)c2)c1C	7	-29	i	-2
O=C(NNC(=O)C1CC=CCC1)c1ccccc1Cl (stereo not given)	-2	27	i	-14
Cc1c(Nc2cc(Cl)c3nonc3c2[N+](=O)[O-])c(=O)n(-c2ccccc2)n1C	1	-88*	i	.
Clc1ccc2ccc3cccnc3c2n1	0	-9	i	.
O=C(CSc1nc2cc(Cl)ccc2o1)N1CCOCC1	-31*	-7	i	-1
COc1ccc(NC(=O)Cc2coc3cc(C)ccc23)cn1	1	6	i	6
CCOC(=O)c1cc(C(C)(C)C)oc1CN	1	1	i	4
O=C(Nn1cc(C(=O)Nc2ccc(F)cc2F)c2ccccc2c1=O)c1cnccn1	-9	-72*	i	?
O=C(Nc1ccc(Oc2ccccc2)cc1)c1csc([C@H]2C[C@H](O)[C@@H](CO)O2)n1	-3	8	i	-17
CCCOc1ccc(/C(O)=C2\C(=O)C(=O)N(CCCOC)C23C(=O)N(C)c2ccccc23)cc1 (stereo not given)	-8	6	i	3
O=[N+]([O-])c1cc(CN2CCCC2)c2cccnc2c1O	-2	-79*	i	-1
O=C(c1ccco1)N1CCN(c2ccccc2F)CC1	-3	7	-117%*	4
Cn1c(OCC2CCCO2)nc2cc(-c3ccccc3)sc2c1=O (stereo not given)	-48*	4	.	0
O=[N+]([O-])c1ccccc1Nc1ccccc1	-5	-67*	i	?
COc1ccc(CN(C(=O)CCC(=O)Nc2cc(C)on2)C(C(=O)NC(C)(C)C)c2cccc(OC)c2OC)cc1 (stereo not given)	-1	-5	i	0
CCOC(=O)c1c(C)nc2sc3c(=O)n(-c4ccc(C(C)=O)cc4)nnc3c2c1-c1ccc(OC)cc1	-1	0	i	-7
CC1CCCN(S(=O)(=O)c2ccc(C(=O)NC(C)c3ccccc3)cc2)C1 (stereo not given)	0	5	i	8
Oc1ccc(Cl)c2cccnc12	0	-91*	i	-95*
CN(C)c1ccc(N=Nc2ccccc2C(=O)OCC(=O)NCC2CCCCC2)cc1	-2	-74*	i	-68*
O=C(CSc1ncnc2c1oc1ccccc12)Nc1cccc(Cl)c1	1	3	-108%*	6
SMILES	CCT modulator	Six1-Eya2 inh	pAkt inh	CtBP-E1A inh
Cc1cccc(NC2SC(=O)NC2=O)c1 (stereo not given)	-1	7	i	10
Cc1ccc(S(=O)(=O)N2CCOCC2)cc1NC(=O)COC(=O)c1cnc(Cl)c(Cl)c1	3	0	i	1
COc1ccc(CCN2CC(C(=O)NCc3cccc4[nH]ccc34)CCC2=O)cc1 (stereo not given)	-1	-16	i	-16
CCOC(=O)CC1=C(C(=O)OCC)C(c2ccncc2)C(C#N)=C(N)O1 (stereo not given)	0	12	-116%*	0
CC12CCC(C/C1=N/OC(=O)c1cccc([N+](=O)[O-])c1)C2(C)C (stereo not given)	-1	-13	i	-7
CCOC(=O)C(=CNc1cccc(C)c1C)C(=O)OCC	-122*	3	i	-5
COc1cc(OC)nc(NC(=O)NS(=O)(=O)c2ccccc2Cl)n1	-3	-1	i	-1
CCCN1CCC(NC(=O)CCc2nnc(Cc3cc(OC)ccc3OC)o2)CC1	1	-2	i	10
N#C/C(=C\c1ccc(Cl)cc1Cl)c1n[nH]c(Cn2cncn2)n1	1	-7	-90%*	1
CCCNc1nc(N)nc(-c2cc(Cl)ccc2OC)n1	1	-11	-102%*	1
COc1ccccc1N1CCN(C(=O)c2cc3n(n2)C(C(F)(F)F)CC(c2ccco2)N3)CC1 (stereo not given)	-1	7	-107%*	0
O=C(CC(=O)N/N=C/c1ccccc1O)NCc1cccnc1	0	-90*	i	-2
Nc1c(-c2ccc(Cl)cc2)cnn1-c1cccc(C(F)(F)F)c1	1	9	-113%*	1
Nc1nc2ncc(C(=O)c3cc(Cl)cc(Cl)c3O)cc2s1	-4	?	i	-72*
COC(=O)c1[nH]c2ccc(C)cc2c1NS(=O)(=O)c1ccc(F)c(C)c1	0	0	i	-1
Cc1nn(C)cc1S(=O)(=O)Nc1ccccc1Br	1	-9	i	-4
COc1cccc(OC)c1C(=O)NCCOc1cc(C)cc(C)c1	-6	2	i	5
OCCCc1nc2ccccc2n1CCOc1ccccc1	-1	-2	i	0
COc1cccc(C=NNc2nnc(NN=Cc3cccc(OC)c3OC)c3ccccc23)c1OC	-1	-78*	i	-86*
O=C(CSc1ncnc2sc3c(c12)CCCCC3)NCc1ccco1	0	-5	i	-6
C/C=C/c1ccc(OCCNCc2ccccc2)c(OC)c1	0	0	i	-1
Oc1c(CN2CCN(c3ccccn3)CC2)cc(Cl)c2cccnc12	1	-90*	i	-97*
CCOn1c(=O)c(=O)n(OCc2ccccc2)c2ccccc21	-1	-6	i	12
COc1ccc(N/C(C)=C/C(=S)Nc2ccccc2)cc1	-1	-23	i	-1
CCCCOCCCNC(=O)c1c(-c2ccccc2)noc1C	0	5	-122%*	5
SMILES	CCT modulator	Six1-Eya2 inh	pAkt inh	CtBP-E1A inh
Cc1ccc(N=C(N)N=C(N)N)c(C)c1	-4	2	i	-2
O=C(N/N=C/c1cccc([N+](=O)[O-])c1)c1c[nH]c2ccccc12	0	-15	i	-9
Cc1ccc(NC(=O)CCC(=O)N/N=C/c2ccccc2O)cc1	1	10	i	.
CC(Sc1nnc(NCc2ccccc2)s1)C(=O)Nc1ccc2c(c1)C(=O)c1ccccc1C2=O (stereo not given)	0	-66*	i	-82*
C=CC[n+]1ccc(/C=C2\C=Cc3cc(C)ccc3N2CC)c2ccccc21	-2	-73*	i	-21
CCOc1ccccc1N1CC(C(=O)Nc2nccs2)CC1=O (stereo not given)	-2	5	-124%*	1
